Screen size: about 330,000 compounds; about 4,200 (1.3%) were called active. A call without a number means that no potency is given here. Another 6% or so got no clear call; they are omitted. Calls come from the whole dose curve; as a rule, active = well fitted activation curve with a large enough effect; inconclusive = small, poorly fitted or top-dose-only effect; inactive = no such curve, though single readings can be large or run the other way. This excerpt belongs to a sample that is enriched for actives.
test: qHTS screen for small molecules that induce genotoxicity in human embryonic kidney (HEK293T) cells expressing luciferase-tagged ELG1; conditions: HEK293T ELG1-luciferase reporter, luminescence, 16 h; series mostly up to 46 µM; note: nearly all actives have a fitted effect of over 60% in size
Description: NIH Molecular Libraries Probe Production Network [MLPCN] NIH Chemical Genomics Center [NCGC] MLPCN Grant: 1 R03 MH092164-01 Assay Provider: Kyungjae Myung, NHGRI, NIH Keywords: MLPCN, qHTS, NCGC, genotoxicity, cancer Assay Overview: Cancer cells divide rapidly compared to normal cells in the body. During cell division, cancer cells need to duplicate their genome by DNA replication. The failure of genome duplication leads to cancer cells' death. Therefore, inhibitors of DNA replication could specifically kill cancer cells. Based on this concept, many chemotherapeutic agents were developed and have been used to treat cancer patients. However, there are a limited number of agents available in the clinical setting, and some of those that do exist have low efficacy and severe side effects. Therefore, if we can find the compounds that effectively block DNA replication either by directly damaging DNA or by inhibiting other cellular mechanisms, the options for cancer treatment will be broadened. With this in mind, we developed a quantitative high-throughput ELG1-luciferase reporter gene assay. Since the level of human ELG1 protein is enhanced in response to genetic stresses, increases in luciferase activity can be used to identify compounds that cause genetic stress.
Assay Protocol Summary: For genotoxicity screening, 2,000 cells in 5 uL/well were dispensed into white, solid-bottom 1536-well plates using a solenoid-based dispenser. Following transfer of 23 nL compound or DMSO vehicle by a pin tool, the plates were incubated 16 hr at 37 °C and 5% CO2. 5 ul ONE-Glo (Promega) was then added to each plate and following a 30 min incubation at room temperature, luciferase activity was quantified on a ViewLux CCD-based plate reader.
Potency is the fitted concentration of half-maximal effect.

Q: For `O=C(OCC(=O)c1cccs1)C1=COCCO1`, which Potency is on record?
A: The Potency was 18.4 µM (active).

Q: With `CN(C)C(=O)Oc1ccc(OCc2cccc[n+]2C)cc1` as the compound, how does the Potency read?
A: The Potency was “inactive”.

Q: For `O=C(/C=C/c1cccs1)c1cc(Cl)ccc1OC(=O)N1CCOCC1`, which Potency is on record?
A: The Potency was “inactive”.

Q: With `CCOC(=O)c1c(-c2ccccc2)oc2ccc(OC(=O)N(C)C)cc12` as the compound, how does the Potency read?
A: The Potency was “inactive”.

Q: For `O=C(OCCN1CCOCC1)C1(c2ccccc2)CCCC1`, which Potency is on record?
A: Its Potency is “inactive”.

Q: For `C[C@]12CC[C@H](O)CC1=C([N+](=O)[O-])CC1C2CC[C@@]2(C)C1CC[C@@H]2O` (stereo not given in full), which Potency is on record?
A: The Potency was “inactive”.

Q: Which Potency does the source give for `CC[N+](C)(CC)CCC[n+]1c(-c2ccccc2)c2cc(N)ccc2c2ccc(N)cc21` here?
A: Its Potency is “inactive”.

Q: For `COC1=CC=C2[C@H]3Cc4ccc(OC)c5c4[C@@]2(CCN3C)C1O5` (stereo not given in full), which Potency is on record?
A: Its Potency is “inactive”.

Q: For `c1cc2c(cc1C1OCC3C(c4ccc5c(c4)OCO5)OCC13)OCO2` (stereo not given), which Potency is on record?
A: Its Potency is “inactive”.

Q: Which Potency does the source give for `CCC(=O)c1ccc(OCC(=O)N2CCN(CC(=O)Nc3ccc(C)cc3)CC2)cc1` here?
A: The Potency was “inactive”.

Q: Which Potency does the source give for `COC(=O)[C@@H]1C(OC(=O)c2ccccc2)CC2CCC1N2C` (stereo not given in full) here?
A: Its Potency is “inactive”.

Q: For `CN(C)C(=O)Oc1ccc2c(c1)O/C(=C\c1ccccc1)C2=O`, which Potency is on record?
A: Its Potency is 20.6 µM (active).

Q: Which Potency does the source give for `COc1ccc(C2CC(c3cccs3)=NN2c2nc(C)c(C(C)=O)s2)cc1OC` (stereo not given) here?
A: The Potency was 20.6 µM (active).

Q: With `CC[C@H]1CN2CCc3cc(OC)c(OC)cc3[C@@H]2C[C@@H]1C[C@H]1NCCc2cc(OC)c(OC)cc21` as the compound, how does the Potency read?
A: Its Potency is “inactive”.

Q: With `Oc1ccc2c3c1OC1[C@H](O)CC[C@@]4(O)[C@@H](C2)N(CC2CC2)CC[C@]314` (stereo not given in full) as the compound, how does the Potency read?
A: The Potency was “inactive”.

— PubChem BioAssay AID504466 (National Center for Advancing Translational Sciences (NCATS), 2011)
